Measurements as given in PubChem BioAssay (Tox21).
Records with an inconclusive call do not appear. Active and inactive are the calls of the source. Unless noted, calls follow the shape of the full dose curve.

Assays:
[1] = qHTS assay to identify small molecule antagonists of the vitamin D receptor (VDR) signaling pathway - cell viability counter screen (AID 743225; active = well fitted curve in the direction sought with a large enough effect in the repeat runs; an effect the other way counts as inactive or inconclusive; also: nearly all actives have a fitted effect of over 50% in size)
In short: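 Cytotoxicity toward the VDR-bla HEK 293T line was scored by ATP-based CellTiter-Glo luminescence, read in the wells already used for the beta-lactamase readout after 16 h compound treatment under 3 nM 1-alpha,25-dihydroxyvitamin D3 stimulation.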

[2] = qHTS assay to identify small molecule agonists of the NFkB signaling pathway (AID 1159509; active = well fitted curve in the direction sought with a large enough effect in the signal ratio in the repeat runs, not every such curve was filed as active; the % refers to the signal ratio; also: series mostly up to about 61 µM)
In short: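 Readout: FRET fluorescence, 405 nm excitation, 460/530 nm emission; beta-lactamase expression disrupts FRET. Cells: ME-180 stably carrying NF-kB-driven bla reporter. Compound exposure 5 hr, 37 C, 5% CO2.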

[3] = qHTS assay to identify small molecule agonists of the NFkB signaling pathway - cell viability counter screen (AID 1159515); also: series mostly up to about 61 µM; nearly all actives have a fitted effect of over 55% in size
In short: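 Cells are seeded (2,000 NFkB-bla ME-180 per well), rested overnight, and dosed with DMSO-dissolved compounds for 5 hr at 37 C. Viability is then read by CellTiter-Glo luminescence after 30 min at room temperature.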

[4] = qHTS assay to identify small molecule agonists of the endoplasmic reticulum stress response signaling pathway (AID 1159516; active = well fitted activation curve with a large enough effect in the signal ratio in the repeat runs, not every such curve was filed as active; the % refers to the signal ratio)
In short: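 Cells are seeded at 1,500 per well and incubated overnight. Compounds in DMSO are added for 5 hr at 37 C, then beta-lactamase FRET substrate for 2 hr at room temperature, and fluorescence at 460 and 530 nm is measured.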

[5] = qHTS assay to identify small molecule agonists of the endoplasmic reticulum stress response signaling pathway - cell viability counter screen (AID 1159517);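 also: HeLa cells carrying an ER stress response element beta-lactamase reporter; series mostly up to about 61 µM; nearly all actives have a fitted effect of over 50% in size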
In short: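 Steps: seed 1,500 ESRE-bla HeLa cells per well; incubate overnight at 37 C, 5% CO2; add compounds in DMSO for 5 hr; run FRET substrate 2 hr RT; add CellTiter-Glo, wait 30 min, read luminescence.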

[6] = qHTS assay to identify small molecule antagonists of the retinoid-related orphan receptor gamma (ROR-gamma) signaling pathway - cell viability counter screen (AID 1159520; active = well fitted curve in the direction sought with a large enough effect in the repeat runs; an effect the other way counts as inactive or inconclusive; also: nearly all actives have a fitted effect of over 50% in size)
In short: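 Tet-on ROR gamma CHO cells were given compounds for 2 hr, then doxycycline hyclate at 1 uM final, and incubated 16 hr at 37 C. Viability was measured as ATP content by CellTiter-Glo luminescence.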

[7] = target: Nuclear receptor ROR-gamma (Homo sapiens) (UniProt P51449); test: qHTS assay to identify small molecule antagonists of the retinoid-related orphan receptor gamma (ROR-gamma) signaling pathway (AID 1159521; active = well fitted curve in the direction sought with a large enough effect in the repeat runs; an effect the other way counts as inactive or inconclusive;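 also: CHO cells with doxycycline inducible ROR-gamma driving an RORE luciferase reporter; top concentration of the series differs between compounds; nearly all actives have a fitted effect of over 50% in size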)
In short: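 Readout: ONE-Glo luciferase luminescence, 30 min at room temperature. System: Tet-on RORγ CHO, RORE-LUC. Sequence: compound 2 h, doxycycline 1 uM final, 16 h at 37 C.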

[8] = qHTS assay to identify small molecule agonists of the AP-1 signaling pathway - cell viability counter screen (AID 1159525); also: nearly all actives have a fitted effect of over 55% in size
In short: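 Same-well cytotoxicity counter screen of the Tox21 10K library in ME-180 cells. The readout is ATP-dependent luminescence after 5 h compound treatment. Data are normalised to DMSO and tetra n-octyl ammonium bromide controls.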

[9] = qHTS assay to identify small molecule agonists of the AP-1 signaling pathway (AID 1159526)
[10] = target: Retinoic acid receptor RXR-alpha (Homo sapiens) (UniProt P19793); test: qHTS assay to identify small molecule agonists of the RXR signaling pathway (AID 1159527); also: nearly all actives have a fitted effect of over 35% in size; also: potency is read from the fitted curve at half-maximal effect
Chain of Retinoic acid receptor RXR-alpha (Homo sapiens) (P19793 whole entry, looked up): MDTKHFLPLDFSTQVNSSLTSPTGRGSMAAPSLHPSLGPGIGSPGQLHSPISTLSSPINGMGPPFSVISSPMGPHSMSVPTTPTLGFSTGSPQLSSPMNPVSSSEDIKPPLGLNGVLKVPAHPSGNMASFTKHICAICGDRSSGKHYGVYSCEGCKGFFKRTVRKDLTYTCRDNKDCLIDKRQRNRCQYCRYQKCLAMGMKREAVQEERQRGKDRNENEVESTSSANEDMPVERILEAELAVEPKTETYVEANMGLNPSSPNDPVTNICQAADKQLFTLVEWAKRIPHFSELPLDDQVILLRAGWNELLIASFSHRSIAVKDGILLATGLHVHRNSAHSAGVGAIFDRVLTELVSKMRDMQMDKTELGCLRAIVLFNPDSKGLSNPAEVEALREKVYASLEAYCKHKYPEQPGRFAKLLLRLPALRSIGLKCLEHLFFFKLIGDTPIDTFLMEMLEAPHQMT
In short: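 Reporter activation is measured as beta-lactamase activity via FRET substrate cleavage (emission 460/530 nm) in HEK 293T cells expressing an RXR-alpha-driven bla construct, following 16 hr compound exposure at 37 C.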

Measured: Potency

C=CCSSCCC
inactive: all assays above

O=C(O)c1cc2ccccc2nc1C(=O)O
inactive: all assays above

CCCC(=O)Nc1ccc(OCC(O)CNC(C)C)c(C(C)=O)c1 (stereo not given)
inactive: all assays above

O=C(O)CCCCCC(=O)O
inactive: all assays above

CC(C)OC(=O)CCC(=O)OC(C)C
inactive: all assays above

N#CCC(=O)NN
inactive: all assays above

COc1ccc2c(c1)c1c3n2CCN(C)C3=NCC1
inactive: all assays above

CCCCOCCOC(=O)COc1ccc(Cl)cc1Cl
inactive: all assays above

CC12CCC(C1)C(C)(C)C2O (stereo not given)
inactive: all assays above

c1ccc(B(c2ccccc2)c2ccccc2)cc1
inactive: all assays above

CC(C)[C@H]1CC[C@H](C)C[C@@H]1O
inactive: all assays above

CC(C)(CO)C(O)C(=O)NCCCO (stereo not given)
inactive: all assays above

Cc1ccc(C)c([N+](=O)[O-])c1
inactive: all assays above

CC(=O)OCC(=O)Nc1cc(C#N)cc(NC(=O)COC(C)=O)c1Cl
inactive: all assays above

C[C@@H](O)C(=O)O
inactive: all assays above

COC(=O)/C=C\C(=O)O
inactive: all assays above

CC(=O)O[Si](C)(OC(C)=O)OC(C)=O
inactive: all assays above

C/C(CC(C)C)=N\O
inactive: all assays above

CC(C)c1ccc(C=O)cc1
active: [10] 43.6 µM
inactive: all other assays above

O=[N+]([O-])c1c(Cl)cc(Cl)cc1Cl
inactive: all assays above

CC(C)OC(=O)OCOP(=O)(CO[C@H](C)Cn1cnc2c(N)ncnc21)OCOC(=O)OC(C)C
inactive: all assays above
